Test [1] has as its system Vero E6 infected with SARS-CoV-2. The test is described as follows: morphology score (similarity to uninfected cells); higher = more like uninfected cells. Particulars: 24 h.
Test [2] has the same test system. The test is described as follows: SARS-CoV-2 infection rate relative to infected DMSO; higher = more infection, active = 60 or less. Particulars: 24 h.

Each structure is given as a SMILES string.

`Cc1c(Cl)c(C)[n+]([O-])c(Cl)c1-c1noc(-c2cc(O)c(O)c([N+](=O)[O-])c2)n1` [opicapone] (10 µM): the morphology score in test [1] is 0.125. In addition, the SARS-CoV-2 infection rate in test [2] is 102% (inactive).

The molecule `Cc1nc(N)sc1-c1ccnc(Nc2ccc(N3CCOCC3)cc2)n1` (0.833333 µM) came in with a morphology score in test [1] of 0.443. Also, the SARS-CoV-2 infection rate in test [2] is 93% (inactive).

Molecule `COc1ccccc1C1(O)CCN(CCCn2c3ccccc3c3ccccc32)CC1` (0.833333 µM) registered a morphology score in test [1] of 0.0278. In addition, in test [2], the SARS-CoV-2 infection rate is 97.5% (inactive).

In test [1], `CC(C)(C)c1ccc(CN2CCN(C(c3ccccc3)c3ccc(Cl)cc3)CC2)cc1` (stereo not given) [buclizine] (10 µM) gave a morphology score of 0.307. The SARS-CoV-2 infection rate in test [2] is 90.5% (inactive).

In test [1], `O=C(c1ccc(F)cc1)C1CCN(CCCCc2ccccc2)CC1` [4-(4-fluorobenzoyl)-1-(4-phenylbutyl)-piperidine] (10 µM) displayed a morphology score of -0.00104. The SARS-CoV-2 infection rate in test [2] was 110% (inactive).

For the molecule `CN1CC2c3ccccc3Oc3ccc(Cl)cc3C2C1` (stereo not given) [asenapine] (10 µM), the morphology score in test [1] was determined as 0.67. Moreover, the SARS-CoV-2 infection rate in test [2] is 41% (active).

In test [1], `CC(=O)OCC(=O)[C@H]1CC[C@H]2[C@@H]3CC[C@H]4C[C@H](O)CC[C@]4(C)[C@H]3C(=O)C[C@]12C` [alfadolone-acetate] (10 µM) had a morphology score of -0.231. Besides, in test [2], the SARS-CoV-2 infection rate was 116% (inactive).

`C[C@@H](O)[C@@H]1NC(=O)[C@H](CCCCN)NC(=O)[C@@H](Cc2c[nH]c3ccccc23)NC(=O)[C@H](Cc2ccccc2)NC(=O)[C@@H](NC(=O)[C@H](N)Cc2ccccc2)CSSC[C@@H](C(=O)N[C@H](CO)[C@@H](C)O)NC1=O` [octreotide] (10 µM) came in with a morphology score in test [1] of 0.0589. Also, the SARS-CoV-2 infection rate in test [2] was 102% (inactive).

As for `CN1C[C@H](CNC(=O)OCc2ccccc2)C[C@@H]2c3cccc4c3c(cn4C)C[C@H]21` [metergoline] (10 µM), in test [1], the morphology score is 0.164. Further, the SARS-CoV-2 infection rate in test [2] is 97.5% (inactive).

In test [1], `O=C1CCCN1CC#CCN1CCCC1` [oxotremorine-sesquifumarate] (10 µM) came in with a morphology score of 0.062. For the same molecule, the SARS-CoV-2 infection rate in test [2] was 100% (inactive).

In test [1], `CCOC(=O)c1ccc(-n2cc(Cc3cnc(OCC)nc3)c(=O)nc2SCc2ccc(F)cc2)cc1` (10 µM) gave a morphology score of 0.18. In test [2], the SARS-CoV-2 infection rate was 90.5% (inactive).

For `Cc1ccc(C(=O)N(CCCN)[C@@H](c2oc3cc(Cl)ccc3c(=O)c2Cc2ccccc2)C(C)C)cc1` (0.833333 µM), the morphology score in test [1] is -0.422. For the same molecule, the SARS-CoV-2 infection rate in test [2] is 115% (inactive).

`Cc1cc(C)c(/C=C2\C(=O)Nc3ccccc32)[nH]1` [semaxanib] (10 µM) yielded a morphology score in test [1] of 0.208. Moreover, the SARS-CoV-2 infection rate in test [2] was 96% (inactive).

For the molecule `O=C(Nc1ccccc1)Nc1ccc(-c2ccc(C(=O)[C@@H]3CCC[C@@H]3C(=O)O)cc2)cc1` (10 µM), the morphology score in test [1] came out at 0.202. For the same molecule, in test [2], the SARS-CoV-2 infection rate was 102% (inactive).

`CCC(C)C(C(=O)OCC[N+](C)(CC)CC)c1ccccc1` (stereo not given) [valethamate] (10 µM) returned a morphology score in test [1] of 0.0952. Besides, in test [2], the SARS-CoV-2 infection rate is 95% (inactive).

For the molecule `CCCCC/C=C\C/C=C\C/C=C\CCCCC(=O)O` [gamma-linolenic-acid] (10 µM), in test [1], the morphology score was 0.0589. Moreover, in test [2], the SARS-CoV-2 infection rate is 102% (inactive).

In turn, `Cc1cc(NCCO)nc(-c2ccc(Br)cc2)n1` (10 µM) had a morphology score in test [1] of 0.269. For the same molecule, the SARS-CoV-2 infection rate in test [2] is 101% (inactive).

On to `CC[C@@H](CO)NC(=O)[C@@H]1C=C2c3cccc4[nH]cc(c34)C[C@H]2N(C)C1` [methylergometrine] (10 µM), for which, in test [1], the morphology score stood at 0.112. For the same molecule, the SARS-CoV-2 infection rate in test [2] was 96.5% (inactive).

As to `CCCCN(CCCC)CCCOC(=O)c1ccc(N)cc1` [butacaine] (10 µM), the morphology score in test [1] worked out at 0.206. Further, the SARS-CoV-2 infection rate in test [2] was 100% (inactive).

Turning to `CCn1c(=O)c2c(nc(/C=C/c3ccc(OC)c(OC)c3)n2C)n(CC)c1=O` [istradefylline] (10 µM), the morphology score in test [1] was found to be 0.157. Further, the SARS-CoV-2 infection rate in test [2] is 108% (inactive).

`COc1ccc2[nH]c(SCc3ncc(C)c(OC)c3C)nc2c1` [omeprazole-sulfide] (10 µM) had a morphology score in test [1] of 0.191. Moreover, the SARS-CoV-2 infection rate in test [2] is 104% (inactive).

For `CCCNC(=O)NS(=O)(=O)c1ccc(Cl)cc1` [chlorpropamide] (10 µM), in test [1], the morphology score stood at 0.266. Besides, in test [2], the SARS-CoV-2 infection rate is 79.5% (inactive).

`CCCCc1ccc2[nH]c(NC(=O)OC)nc2c1` [parbendazole] (10 µM) registered a morphology score in test [1] of -0.112. Also, the SARS-CoV-2 infection rate in test [2] is 111% (inactive).

Molecule `Cc1nn(C)c2c1C(c1ccc(C(F)(F)F)cc1)C(C#N)=C(N)O2` (stereo not given) (10 µM) displayed a morphology score in test [1] of 0.0472. Also, the SARS-CoV-2 infection rate in test [2] is 98% (inactive).

Consider `O=C(NCC(=O)N1CCCCC1)Nc1ccc2nnsc2c1` (10 µM), for which, in test [1], the morphology score is -0.144. Besides, in test [2], the SARS-CoV-2 infection rate is 110% (inactive).

In test [1], `COc1cc(Cc2cnc(N)nc2N)cc(OC)c1OC` [trimethoprim] (10 µM) had a morphology score of -0.0548. For the same molecule, in test [2], the SARS-CoV-2 infection rate was 98.5% (inactive).

`CN(Cc1ccc(C(C)(C)C)cc1)Cc1cccc2ccccc12` [butenafine] (10 µM) registered a morphology score in test [1] of 0.502. For the same molecule, the SARS-CoV-2 infection rate in test [2] was 71% (inactive).

Molecule `COc1cc(NC(=O)Nc2cccc(CNC(=O)O[C@H]3CCOC3)c2)ccc1-c1cnco1` [merimepodib] (10 µM) gave a morphology score in test [1] of 0.447. In addition, the SARS-CoV-2 infection rate in test [2] is 62.5% (inactive).

In test [1], `COc1ccc(CCCO[C@@H](Cn2ccnc2)c2ccc(OC)cc2)cc1` (0.833333 µM) came in with a morphology score of 0.00702. The SARS-CoV-2 infection rate in test [2] is 107% (inactive).

Turning to `COc1ccc(NS(=O)(=O)c2sc3ccc(Cl)cc3c2C)cc1N1CCNCC1` (10 µM), the morphology score in test [1] is 0.192. Moreover, the SARS-CoV-2 infection rate in test [2] was 108% (inactive).
